The values that follow come from PubChem BioAssay AID686978 (National Center for Advancing Translational Sciences (NCATS), 2013).

Screen size: about 420,000 compounds; about 64,000 (15%) were called active. Roughly 27% stayed inconclusive and do not appear here. Calls follow the shape of the dose curve; as a rule, active = well fitted inhibition curve with a large enough effect; inconclusive = small, poorly fitted or top-dose-only effect; inactive = flat fitted curve, though single readings scatter. These entries were drawn from the full list. Where a call stands in place of a potency, no number is given.
Potency is read from the fitted curve at half-maximal effect.

This assay in a line: qHTS for Inhibitors of human tyrosyl-DNA phosphodiesterase 1 (TDP1): qHTS in cells in absence of CPT. Also: nearly all actives have a fitted effect of over 55% in size. Conditions: DT40 Tdp1-/- hTDP1 cells, no CPT, ATP luminescence, 48 h; activity change, negative = growth inhibition: at 46.2 µM (top of the series). The procedure, abridged:
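Chicken DT40 Tdp1-/- cells stably complemented with human TDP1 were seeded at 400 cells/well with DMSO in place of 20 nM camptothecin. After compound pinning, cells grew at least 48 hr at 37 °C; viability read by CellTiter-Glo luminescence.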
Background: qHTS replaces the single test concentration by a dilution series.
With `O=C(CN(C(=O)c1nsc(Cl)c1Cl)c1cccc(F)c1)NC1CCCC1`, the Potency entry was “inactive”.
The result for `COc1ccc(C2CC(c3ccccc3)=NN2C(=O)CSc2nccc(=O)[nH]2)cc1` (stereo not given) reads “inactive”; that for `COc1ccc2c(c1)Cc1sc(NC(=O)c3ccccc3Br)nc1-2`, 18.4 µM (active); that for `Cn1cc(-c2nc3cncnc3n(-c3ccccc3)c2=O)c2ccccc21`, “inactive”.
The result for `O=C(NCc1ccccc1)C(c1cccnc1)N(C(=O)c1csnn1)c1ccc(F)cc1` (stereo not given) reads “inactive”.
Turning to `Cc1ccc(-c2csc3nnc(SCC(=O)NCc4ccco4)n23)cc1`, the Potency result was “inactive”.
Regarding `Fc1ccccc1/C=N/n1c(-c2cccnc2)n[nH]c1=S`, the Potency result is “inactive”.
The result for `O=S(=O)(Cc1nnnn1-c1ccccc1)c1ccccc1` reads “inactive”; that for `Cc1ccc2cccc(OCCCOc3ccccc3CO)c2n1`, 23.1 µM (active).
On to `CSCCC(NC(=O)c1ccccc1)C(=O)N1CCCCCCC1` (stereo not given), for which the Potency entry is “inactive”.
On to `CC(C)Oc1ccc(CNC(=O)C2CCN(c3nc4ccccc4n(C)c3=O)CC2)cc1`, for which the Potency entry was “inactive”.
For the molecule `O=C1C(=O)N(CCCO)C(c2ccccc2)/C1=C(\O)c1ccc(Br)cc1` (stereo not given), the Potency entry was “inactive”.
The result for `O=c1c2c(-c3ccccc3)ccnc2[nH]n1-c1ccccc1` reads “inactive”; that for `COc1ccc2oc(C)c(NC(C)=O)c2c1`, “inactive”; that for `O=C(CCn1ccc([N+](=O)[O-])n1)Nc1nccs1`, “inactive”.
The result for `O=C(Nc1cccc(NC(=O)c2cccc(F)c2)c1)c1ccccc1` reads “inactive”; that for `CCOC(=O)C1CCCN(C(=O)c2cccc3ccccc23)CC1` (stereo not given), “inactive”; that for `O=C(CSc1cccc[n+]1[O-])c1ccc(Cl)cc1`, 5.17 µM (active).
`CC(C)(C)c1ccc(C(=O)N2CCC(C(=O)N3CCCCC3)CC2)cc1`: the Potency result is “inactive”.
The result for `O=C(O)c1ccccc1OCc1ccccc1Cl` reads “inactive”; that for `CCc1nc2ccc(C(=O)N(C)Cc3ccco3)cn2c1N(C)C(=O)Cc1ccccc1`, “inactive”.
The result for `COc1ccc(CCC(=O)OCC(=O)Nc2ccc(C)c(S(=O)(=O)N(C)C)c2)cc1` reads “inactive”.
On to `C=CCn1c(N)c(S(=O)(=O)c2cccs2)c2nc3ccccc3nc21`, for which the Potency result is “inactive”.
The result for `C/C(=N\NC(=S)NCc1ccccc1)C1CCCCC1` reads 6.51 µM (active); that for `CCN1CCN(C(=O)CCN2C(=O)c3ccccc3C2=O)CC1`, “inactive”.
The result for `CCCC/C(C)=N/NC(=O)NC1CCCCC1` reads “inactive”.
Consider `COC(=O)Cn1c2ccc(C)cc2c2nc(C)sc21`, for which the Potency entry was “inactive”.
With `Cc1nc(NC(=O)C23CCC(C)(C(=O)O2)C3(C)C)sc1C` (stereo not given), the Potency result was “inactive”.
The result for `O=S(=O)(NCc1cccnc1)c1ccc(Br)s1` reads “inactive”.
As to `COc1ccccc1NC(=O)c1oc2ccccc2c1NC(=O)C(C)C`, the Potency is 16.4 µM (active).
